Screen size: about 360,000 compounds; about 2,100 (0.58%) were called active. The sample holds actives, similar compounds and a random draw of the others, so the mix is not that of the screen. Unmarked numbers belong to inactive results. Cut-off read from the data, not from the text of the source: active = inhibition above about 36%; inactive = the rest.
The molecules below were run against NEDD8-conjugating enzyme Ubc12 (Homo sapiens) + NEDD8-activating enzyme E1 regulatory subunit (Homo sapiens) (UniProt P61081+Q13564) (assay: NEDD8 transfer onto cullin, blockade – biochemical, TR-FRET, uHTS, NAE and Ubc12, primary screen (AID 651699)). Conditions: TR-FRET cullin neddylation, at 25 µM, active compounds read high.
Chain of NEDD8-conjugating enzyme Ubc12 (Homo sapiens) + NEDD8-activating enzyme E1 regulatory subunit (Homo sapiens) (P61081 whole entry, looked up): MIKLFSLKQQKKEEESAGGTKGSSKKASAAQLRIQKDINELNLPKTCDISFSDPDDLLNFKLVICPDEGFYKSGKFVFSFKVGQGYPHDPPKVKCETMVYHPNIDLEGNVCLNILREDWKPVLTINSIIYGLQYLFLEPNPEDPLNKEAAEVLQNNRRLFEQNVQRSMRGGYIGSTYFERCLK
Chain of NEDD8-conjugating enzyme Ubc12 (Homo sapiens) + NEDD8-activating enzyme E1 regulatory subunit (Homo sapiens) (Q13564 whole entry, looked up): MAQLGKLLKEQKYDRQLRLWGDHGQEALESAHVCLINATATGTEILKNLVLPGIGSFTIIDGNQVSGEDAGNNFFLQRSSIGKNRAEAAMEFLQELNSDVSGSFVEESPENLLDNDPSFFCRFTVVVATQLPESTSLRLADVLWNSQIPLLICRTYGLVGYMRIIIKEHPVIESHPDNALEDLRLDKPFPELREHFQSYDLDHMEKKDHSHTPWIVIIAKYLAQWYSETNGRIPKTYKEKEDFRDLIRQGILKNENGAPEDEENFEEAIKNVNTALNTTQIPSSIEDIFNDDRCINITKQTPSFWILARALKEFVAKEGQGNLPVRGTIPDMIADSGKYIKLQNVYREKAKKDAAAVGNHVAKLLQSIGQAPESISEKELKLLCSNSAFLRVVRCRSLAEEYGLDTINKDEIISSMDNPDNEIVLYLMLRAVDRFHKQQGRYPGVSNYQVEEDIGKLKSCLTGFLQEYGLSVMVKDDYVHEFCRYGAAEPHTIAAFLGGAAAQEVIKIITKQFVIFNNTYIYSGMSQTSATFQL

**Q.** How did the inhibition turn out when `CCN1CCCC1Cn1cnc2c([nH]c3cc(OC)ccc32)c1=O` (configuration not stated) was run?
**A.** Its inhibition is 1.83%.

**Q.** For `CCCCNc1nc2ccccc2nc1NS(=O)(=O)c1cccs1`, which inhibition is on record?
**A.** The inhibition was 19.1%.

**Q.** Which inhibition does the source give for `CC(C)C1N=C2c3ccccc3N=C(SCC(=O)c3ccc(O)c(O)c3)N2C1=O` (configuration not stated) here?
**A.** Its inhibition is -18.8%.

**Q.** How did the inhibition turn out when `COc1ccccc1N1CCN(C(=O)C(=O)N/N=C/c2ccccc2F)CC1` was run?
**A.** Its inhibition is -4.11%.

**Q.** `COCCNC(=O)Nc1ccc2nc(-c3ccco3)c(-c3ccco3)nc2c1` was tested. Which inhibition did it give?
**A.** The inhibition was 49.3% (active).

**Q.** With `CCOc1ccc2[nH]c(C(=O)N/N=C/c3cccc(OC)c3OC)cc2c1` as the molecule, how does the inhibition read?
**A.** The inhibition was 45.1% (active).

**Q.** For `O=C(C1CC1)N1N=C(c2ccc(Br)cc2)CC1(O)C(F)(F)F` (configuration not stated), which inhibition is on record?
**A.** Its inhibition is -17%.

**Q.** `Cc1nn2c(=O)cc(COC(=O)c3ccc(NC(=O)C(C)(C)C)cc3)nc2s1` was tested. Which inhibition did it give?
**A.** The inhibition was -2.19%.

**Q.** `Cc1noc(C)c1CCC(=O)O` was tested. Which inhibition did it give?
**A.** The inhibition was -7.17%.

**Q.** How did the inhibition turn out when `C=CCN1C(=O)C(O)(CC(=O)c2ccccn2)c2ccccc21` (configuration not stated) was run?
**A.** The inhibition was 1.24%.

**Q.** Which inhibition does the source give for `O=C(CSc1nnc(-c2ccncc2)n1C1CCCCC1)Nc1ccccc1` here?
**A.** The inhibition was -3.98%.

**Q.** `COc1cccc2cc(/C(C)=N/NC(=O)c3ccco3)oc12` was tested. Which inhibition did it give?
**A.** The inhibition was -10.7%.

**Q.** `COCCCNc1nc2ccccc2nc1NS(=O)(=O)c1ccc(F)cc1` was tested. Which inhibition did it give?
**A.** Its inhibition is 37.4% (active).

**Q.** Which inhibition does the source give for `COCCn1c(Cc2cccn2C)nnc1SCC(=O)Nc1nccs1` here?
**A.** Its inhibition is -1.55%.

**Q.** For `Cc1noc(C)c1C(=O)OCC(=O)N1CCN(S(=O)(=O)c2ccc3ccccc3c2)CC1`, which inhibition is on record?
**A.** Its inhibition is -4.19%.

**Q.** For `CCCCC(=O)N(C)c1c(CC)nc2c(OCc3ccc(Cl)cc3Cl)cccn12`, which inhibition is on record?
**A.** The inhibition was 8.51%.

**Q.** `CCN(CC(=O)Nc1c(F)cccc1F)C(=O)c1ccc(-c2ccc(C(C)=O)cc2)o1` was tested. Which inhibition did it give?
**A.** The inhibition was 71.9% (active).

**Q.** With `CC1Cc2ccccc2N1CC(=O)Nc1ccc2c(c1)OC(F)(F)O2` (configuration not stated) as the molecule, how does the inhibition read?
**A.** Its inhibition is -5.99%.

**Q.** Which inhibition does the source give for `COc1cccc(OC)c1C(=O)Nc1ccc(Cc2ccncc2)cc1` here?
**A.** Its inhibition is 7.29%.

**Q.** For `O=C(N/N=C/c1ccsc1)c1cc(O)cc(O)c1`, which inhibition is on record?
**A.** The inhibition was -1.8%.

**Q.** Which inhibition does the source give for `O=C(NCc1cccc(Cl)c1)C1=CC=CN2CCS(=O)(=O)N=C12` here?
**A.** The inhibition was 33% (active).

**Q.** For `Cc1c(Cl)cccc1NC(=O)[C@@]1(CC(=O)O)CC(/C=C/c2ccccc2)=NO1`, which inhibition is on record?
**A.** The inhibition was -0.33%.

**Q.** With `Cc1cc(=O)[nH]c(SCc2ccc(Cl)cc2)n1` as the molecule, how does the inhibition read?
**A.** The inhibition was -1.58%.

**Q.** How did the inhibition turn out when `O=C(CN1CCN(C2CCS(=O)(=O)C2)CC1)N1N=C(c2ccc(Cl)cc2)CC1c1ccco1` (configuration not stated) was run?
**A.** Its inhibition is 3.58%.

**Q.** Which inhibition does the source give for `CC(=O)Nc1ccc(S(=O)(=O)N(CCc2ccccc2)CC(=O)N/N=C/c2ccc(C(=O)O)cc2)cc1` here?
**A.** The inhibition was -5.24%.

**Q.** `O=C(Nc1ccc(Cl)cc1)C1Cc2c(-c3ccc4c(c3)OCO4)ccnc2O1` (configuration not stated) was tested. Which inhibition did it give?
**A.** Its inhibition is 25.3%.

**Q.** For `COc1cc(NC(=O)CCNC(=O)Cn2ccc3ccccc3c2=O)cc(OC)c1OC`, which inhibition is on record?
**A.** The inhibition was 5.61%.

**Q.** For `Oc1ccc(/C=N/N(Cc2ccccc2)c2ccccc2)cc1`, which inhibition is on record?
**A.** Its inhibition is 13.8%.

**Q.** For `CC(Oc1ccc(F)cc1)C(=O)Nc1ccccc1C(=O)NC1CC1` (configuration not stated), which inhibition is on record?
**A.** The inhibition was 4.37%.

**Q.** For `O=C(N[C@H]1C/C=C\C(c2ccc(F)cc2)N(Cc2ccccc2)C(=O)C1)OCC1c2ccccc2-c2ccccc21` (some centres not stated), which inhibition is on record?
**A.** The inhibition was -23.7%.

**Q.** With `CCN1C(=O)/C(=C\N2CCOCC2)SC1=S` as the molecule, how does the inhibition read?
**A.** Its inhibition is -15.3%.

**Q.** How did the inhibition turn out when `CCOc1ccc2nc(Cl)c(C3CC(c4ccccc4)=NN3C(=O)c3cccs3)cc2c1` (configuration not stated) was run?
**A.** Its inhibition is -162%.

**Q.** With `CC1(C)C2CC=C(/C=N/NC(=O)C3CC3)C1C2` (configuration not stated) as the molecule, how does the inhibition read?
**A.** The inhibition was -0.11%.

**Q.** Which inhibition does the source give for `CC(C)c1cc(C(=O)N/N=C/c2ccoc2)c(O)c(C(C)C)c1` here?
**A.** The inhibition was 49.1% (active).

**Q.** For `Cc1cccc(OCC(=O)NCCNC(=O)c2cccnc2)c1`, which inhibition is on record?
**A.** The inhibition was 2.8%.

**Q.** With `CN(C)CCN=c1cc(-c2ccccc2)oc2ccc(Cl)cc12` as the molecule, how does the inhibition read?
**A.** Its inhibition is -18.1%.

**Q.** Which inhibition does the source give for `O=C(NNc1c2ccccc2nc2ccccc12)c1cc2ccccc2cc1O` here?
**A.** Its inhibition is -10.9%.

**Q.** How did the inhibition turn out when `Oc1ccc(-c2[nH]ncc2-c2nc3ccccc3s2)c(O)c1` was run?
**A.** The inhibition was -10.2%.

**Q.** `CCOc1ccc2[nH]c(=O)c(CN(Cc3nnnn3Cc3ccccc3)CC3CCCO3)cc2c1` (configuration not stated) was tested. Which inhibition did it give?
**A.** The inhibition was 48% (active).

**Q.** `Cc1ccc2nsnc2c1NC(=O)c1ccccc1[N+](=O)[O-]` was tested. Which inhibition did it give?
**A.** Its inhibition is -26.4%.

**Q.** With `CS(=O)(=O)Nc1ccc(C2=NN(S(C)(=O)=O)C(c3cccs3)C2)cc1` (configuration not stated) as the molecule, how does the inhibition read?
**A.** The inhibition was 51.1% (active).

**Q.** `CCN(CC(=O)Nc1c(F)cccc1F)C(=O)c1ccc(-c2ccccc2)cc1` was tested. Which inhibition did it give?
**A.** Its inhibition is 4.05%.

**Q.** For `O=C(CCN1C(=O)c2ccccc2C1=O)C1=NN[C@@H]2C(=O)N(c3ccc(F)cc3)C(=O)[C@H]12`, which inhibition is on record?
**A.** Its inhibition is -15%.

**Q.** With `Cn1c(N2CCOCC2)c(C=O)c2ccccc21` as the molecule, how does the inhibition read?
**A.** The inhibition was 13.5%.

**Q.** How did the inhibition turn out when `CCOc1ccc(N(C(=O)c2snc(C(N)=O)c2N)C(C(=O)NCC2CCCO2)c2c[nH]c3ccccc23)cc1` (configuration not stated) was run?
**A.** The inhibition was 7.52%.

**Q.** Which inhibition does the source give for `O=C(NCc1cccnc1)Nc1cccc(NC(=O)NCc2cccnc2)c1F` here?
**A.** The inhibition was 2.41%.

**Q.** With `Cc1ccc(-n2nc3c(c2NC(=O)c2ccc4c(c2)OCO4)CSC3)c(C)c1` as the molecule, how does the inhibition read?
**A.** The inhibition was 18.4%.

**Q.** Which inhibition does the source give for `Cc1ccc(C(=O)NNC(=O)OC(C)(C)C)c(Cl)c1` here?
**A.** Its inhibition is -8.95%.

**Q.** Which inhibition does the source give for `COc1ccc2[nH]c(C(=O)N/N=C/c3cc(OC)c(OC)c(OC)c3)cc2c1` here?
**A.** The inhibition was 59.3% (active).

**Q.** `Cc1nc2sc(C(=O)c3ccccc3)c(N)c2c2c1CCCC2` was tested. Which inhibition did it give?
**A.** Its inhibition is 47.1% (active).

**Q.** With `N#Cc1ccc(S(=O)(=O)NCC(=O)OCC(=O)NCCc2ccccc2)cc1` as the molecule, how does the inhibition read?
**A.** The inhibition was -11.3%.

**Q.** With `CC(NC(=O)CN1CCN(Cc2ccc(Cl)cc2)C1=O)c1ccc2c(c1)OCCO2` (configuration not stated) as the molecule, how does the inhibition read?
**A.** The inhibition was -6.96%.

**Q.** With `CCC(C)c1ccc(NC(=O)COC(=O)C2CCCC2)cc1` (configuration not stated) as the molecule, how does the inhibition read?
**A.** The inhibition was -5.48%.

**Q.** With `Cc1ccccc1NC(=O)COc1cccc2c1CCNC2=O` as the molecule, how does the inhibition read?
**A.** The inhibition was -9.32%.

**Q.** With `COc1ccccc1/C=C/C1=NC(=C\N(C)C)/C(=O)O1` as the molecule, how does the inhibition read?
**A.** The inhibition was 54% (active).

**Q.** Which inhibition does the source give for `COc1cccc(Cn2cc(/C=N/NC(=O)c3cc(O)cc(O)c3)c3ccccc32)c1` here?
**A.** The inhibition was 57.8% (active).

**Q.** For `CN(C)c1ccc2c(=O)[nH][nH]c(=O)c2c1`, which inhibition is on record?
**A.** The inhibition was 33.3%.

Reference: PubChem BioAssay AID651699 (Sanford-Burnham Center for Chemical Genomics, 2012)
